Test results reported in the supplement of paper PMC6411743.
± gives the standard deviation of the averaged measurements. Targets with the largest changes are over-represented here; the source holds about 5,400 in all.

Compound: Nc1nc2c(ncn2[C@@H]2O[C@H](COP(=O)(O)OP(=O)(O)OP(=O)(O)O)[C@@H](O)[C@H]2O)c(=O)[nH]1 [guanosine triphosphate]
Experiment: NP40-soluble protein abundance relative to vehicle (solubility fold change) (ratio); higher = more soluble protein in presence of GTP
Protocol: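 Solubility proteome profiling in Jurkat crude lysate. Lysate was treated with Mg-GTP (0.1-10 mM) for 10 min at room temperature and 3 min at 37 °C, then solubilised with 0.8% NP40 and benzonase, followed by ultracentrifugation. Proteins were quantified by TMT10 LC-MS/MS; the value is the NP40-soluble abundance relative to the NP40-processed vehicle, from 3 independent experiments.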

Sequence of UniProt O00567 (O00567 whole entry): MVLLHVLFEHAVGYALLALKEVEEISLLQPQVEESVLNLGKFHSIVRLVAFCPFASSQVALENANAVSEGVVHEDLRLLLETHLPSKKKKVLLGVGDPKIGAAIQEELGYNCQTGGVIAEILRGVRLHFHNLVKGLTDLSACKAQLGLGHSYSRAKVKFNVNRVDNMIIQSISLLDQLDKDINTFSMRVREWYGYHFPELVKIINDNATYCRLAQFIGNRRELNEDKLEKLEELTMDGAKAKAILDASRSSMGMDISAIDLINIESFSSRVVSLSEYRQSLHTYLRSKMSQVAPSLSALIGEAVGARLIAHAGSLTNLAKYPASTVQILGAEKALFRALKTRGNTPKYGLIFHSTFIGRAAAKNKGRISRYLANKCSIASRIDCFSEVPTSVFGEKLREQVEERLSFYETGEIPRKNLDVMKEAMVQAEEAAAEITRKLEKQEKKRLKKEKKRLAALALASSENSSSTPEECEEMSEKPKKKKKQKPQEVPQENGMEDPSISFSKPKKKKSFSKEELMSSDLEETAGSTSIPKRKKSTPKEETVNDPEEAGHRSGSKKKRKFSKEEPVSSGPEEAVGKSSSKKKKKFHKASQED
Sequence of UniProt O15111 (O15111 whole entry): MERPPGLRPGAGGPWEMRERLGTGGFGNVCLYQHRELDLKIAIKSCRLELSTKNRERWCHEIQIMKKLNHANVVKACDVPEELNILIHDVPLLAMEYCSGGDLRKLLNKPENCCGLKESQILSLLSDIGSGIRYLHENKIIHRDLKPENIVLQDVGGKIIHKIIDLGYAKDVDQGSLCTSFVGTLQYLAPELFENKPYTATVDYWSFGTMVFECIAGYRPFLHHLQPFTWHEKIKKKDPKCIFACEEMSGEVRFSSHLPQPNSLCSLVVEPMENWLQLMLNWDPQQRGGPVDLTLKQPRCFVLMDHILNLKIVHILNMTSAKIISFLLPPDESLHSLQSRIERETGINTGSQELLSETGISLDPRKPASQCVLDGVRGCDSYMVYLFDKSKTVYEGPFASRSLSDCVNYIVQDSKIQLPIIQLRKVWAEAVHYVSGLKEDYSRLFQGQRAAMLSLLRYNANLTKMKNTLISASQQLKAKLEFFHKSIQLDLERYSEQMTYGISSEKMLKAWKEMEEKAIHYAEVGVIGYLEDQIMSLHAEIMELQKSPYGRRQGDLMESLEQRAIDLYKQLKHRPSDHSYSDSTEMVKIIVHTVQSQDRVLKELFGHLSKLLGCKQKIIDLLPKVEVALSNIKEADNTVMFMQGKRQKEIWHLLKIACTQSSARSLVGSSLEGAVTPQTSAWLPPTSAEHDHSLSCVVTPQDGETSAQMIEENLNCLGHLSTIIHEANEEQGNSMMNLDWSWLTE
Sequence of UniProt Q9BQE5 (Q9BQE5 whole entry, one chain of several): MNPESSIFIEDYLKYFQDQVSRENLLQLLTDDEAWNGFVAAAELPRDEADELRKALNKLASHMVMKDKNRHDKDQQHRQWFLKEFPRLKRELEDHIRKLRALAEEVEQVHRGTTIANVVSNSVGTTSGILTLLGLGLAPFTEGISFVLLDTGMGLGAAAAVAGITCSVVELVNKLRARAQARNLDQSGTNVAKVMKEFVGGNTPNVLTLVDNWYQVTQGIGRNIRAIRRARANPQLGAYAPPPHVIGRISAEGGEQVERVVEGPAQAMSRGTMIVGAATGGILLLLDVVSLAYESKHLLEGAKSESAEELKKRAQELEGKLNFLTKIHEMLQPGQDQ
Sequence of UniProt O60281 (O60281 whole entry, one chain of several): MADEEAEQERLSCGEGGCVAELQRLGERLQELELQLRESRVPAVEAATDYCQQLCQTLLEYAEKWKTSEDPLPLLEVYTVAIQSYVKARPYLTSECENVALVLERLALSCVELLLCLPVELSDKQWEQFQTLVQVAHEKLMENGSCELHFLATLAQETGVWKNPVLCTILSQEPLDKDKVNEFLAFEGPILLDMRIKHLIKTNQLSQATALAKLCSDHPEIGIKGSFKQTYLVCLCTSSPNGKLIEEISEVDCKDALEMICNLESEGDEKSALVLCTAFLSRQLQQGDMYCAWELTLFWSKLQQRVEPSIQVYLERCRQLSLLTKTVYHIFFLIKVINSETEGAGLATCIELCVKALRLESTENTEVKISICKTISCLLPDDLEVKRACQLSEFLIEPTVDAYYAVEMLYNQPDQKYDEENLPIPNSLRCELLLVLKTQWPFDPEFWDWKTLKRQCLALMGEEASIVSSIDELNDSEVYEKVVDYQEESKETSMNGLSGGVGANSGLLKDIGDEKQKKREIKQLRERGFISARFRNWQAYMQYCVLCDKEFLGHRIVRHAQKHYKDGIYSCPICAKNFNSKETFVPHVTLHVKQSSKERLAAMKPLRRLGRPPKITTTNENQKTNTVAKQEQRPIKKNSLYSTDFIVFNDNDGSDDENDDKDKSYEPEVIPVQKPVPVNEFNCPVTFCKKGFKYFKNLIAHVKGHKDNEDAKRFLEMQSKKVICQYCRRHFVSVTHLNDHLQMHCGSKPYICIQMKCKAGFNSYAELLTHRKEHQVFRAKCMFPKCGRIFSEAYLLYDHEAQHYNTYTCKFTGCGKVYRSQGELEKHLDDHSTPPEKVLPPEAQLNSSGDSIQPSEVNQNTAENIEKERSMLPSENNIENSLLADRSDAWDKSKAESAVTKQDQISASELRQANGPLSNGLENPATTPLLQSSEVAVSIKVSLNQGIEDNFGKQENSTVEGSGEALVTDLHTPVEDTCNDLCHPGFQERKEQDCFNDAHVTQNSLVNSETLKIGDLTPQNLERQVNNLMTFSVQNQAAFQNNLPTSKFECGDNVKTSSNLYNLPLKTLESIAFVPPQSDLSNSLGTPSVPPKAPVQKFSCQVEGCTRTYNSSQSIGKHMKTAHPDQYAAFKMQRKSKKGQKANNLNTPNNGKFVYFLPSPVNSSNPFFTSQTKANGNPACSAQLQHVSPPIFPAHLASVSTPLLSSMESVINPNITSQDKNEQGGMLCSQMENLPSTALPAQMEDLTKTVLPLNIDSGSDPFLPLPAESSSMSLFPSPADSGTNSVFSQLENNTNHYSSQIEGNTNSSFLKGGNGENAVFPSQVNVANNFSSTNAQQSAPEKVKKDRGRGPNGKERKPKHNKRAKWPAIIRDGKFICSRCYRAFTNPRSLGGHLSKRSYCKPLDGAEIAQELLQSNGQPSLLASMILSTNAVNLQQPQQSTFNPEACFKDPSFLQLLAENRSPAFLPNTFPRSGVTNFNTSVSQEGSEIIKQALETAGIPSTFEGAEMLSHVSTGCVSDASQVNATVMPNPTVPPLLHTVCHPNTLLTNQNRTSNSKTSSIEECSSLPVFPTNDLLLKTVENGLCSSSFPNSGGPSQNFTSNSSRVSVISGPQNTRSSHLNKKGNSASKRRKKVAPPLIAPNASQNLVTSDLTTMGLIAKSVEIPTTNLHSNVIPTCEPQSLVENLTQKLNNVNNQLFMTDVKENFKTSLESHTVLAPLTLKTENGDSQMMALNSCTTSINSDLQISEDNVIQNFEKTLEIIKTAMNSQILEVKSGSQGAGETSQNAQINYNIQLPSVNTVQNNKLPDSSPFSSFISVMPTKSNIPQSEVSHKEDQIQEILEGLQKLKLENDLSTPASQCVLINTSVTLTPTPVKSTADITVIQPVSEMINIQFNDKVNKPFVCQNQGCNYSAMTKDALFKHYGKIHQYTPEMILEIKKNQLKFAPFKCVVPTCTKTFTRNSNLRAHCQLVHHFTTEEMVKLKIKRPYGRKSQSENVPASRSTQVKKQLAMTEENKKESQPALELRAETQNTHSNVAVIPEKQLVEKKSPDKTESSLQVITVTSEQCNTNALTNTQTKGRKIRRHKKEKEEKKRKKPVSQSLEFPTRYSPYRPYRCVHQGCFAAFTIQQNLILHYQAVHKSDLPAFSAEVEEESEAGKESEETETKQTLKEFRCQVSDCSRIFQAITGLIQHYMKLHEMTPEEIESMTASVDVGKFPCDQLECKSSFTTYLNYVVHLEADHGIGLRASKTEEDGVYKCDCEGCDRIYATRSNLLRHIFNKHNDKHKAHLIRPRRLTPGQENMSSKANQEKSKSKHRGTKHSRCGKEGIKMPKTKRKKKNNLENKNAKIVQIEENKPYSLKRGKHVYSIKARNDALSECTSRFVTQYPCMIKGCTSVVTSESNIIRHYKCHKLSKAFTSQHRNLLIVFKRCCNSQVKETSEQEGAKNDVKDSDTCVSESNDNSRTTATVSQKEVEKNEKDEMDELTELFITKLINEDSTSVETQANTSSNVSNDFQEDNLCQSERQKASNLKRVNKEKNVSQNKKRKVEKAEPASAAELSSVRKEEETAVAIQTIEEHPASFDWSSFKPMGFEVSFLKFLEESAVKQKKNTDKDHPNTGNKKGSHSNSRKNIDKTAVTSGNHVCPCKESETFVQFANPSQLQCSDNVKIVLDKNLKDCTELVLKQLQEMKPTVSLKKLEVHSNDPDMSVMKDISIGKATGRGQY
Sequence of UniProt O95232 (O95232 whole entry, one chain of several): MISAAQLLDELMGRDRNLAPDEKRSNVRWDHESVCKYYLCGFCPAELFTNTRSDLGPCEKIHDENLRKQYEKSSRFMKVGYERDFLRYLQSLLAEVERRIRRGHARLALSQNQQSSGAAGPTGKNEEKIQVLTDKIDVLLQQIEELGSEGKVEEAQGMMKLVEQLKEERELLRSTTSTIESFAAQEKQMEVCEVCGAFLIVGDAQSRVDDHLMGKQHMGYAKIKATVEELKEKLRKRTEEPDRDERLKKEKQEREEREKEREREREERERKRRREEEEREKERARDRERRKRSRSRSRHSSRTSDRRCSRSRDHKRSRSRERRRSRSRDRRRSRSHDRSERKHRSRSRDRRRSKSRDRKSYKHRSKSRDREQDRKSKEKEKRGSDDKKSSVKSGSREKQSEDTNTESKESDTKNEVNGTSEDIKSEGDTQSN

Target	NP40-soluble protein abundance (concentration: 0.1mM)	NP40-soluble protein abundance (concentration: 0.5mM)	NP40-soluble protein abundance (concentration: 1mM)	NP40-soluble protein abundance (concentration: 2mM)	NP40-soluble protein abundance (concentration: 4mM)	NP40-soluble protein abundance (concentration: 6mM)	NP40-soluble protein abundance (concentration: 8mM)	NP40-soluble protein abundance (concentration: 10mM)
J3KPP4|O95232|H0YA81 (UniProt O95232)	1.13 ± 0.027	1.45 ± 0.062	1.54 ± 0.1	1.54 ± 0.095	1.56 ± 0.12	1.63 ± 0.13	1.72 ± 0.19	1.74 ± 0.18
UniProt O00567	1.05 ± 0.035	1.03 ± 0.046	1.1 ± 0.087	1.23 ± 0.075	1.55 ± 0.12	1.75 ± 0.12	2.06 ± 0.14	2.48 ± 0.13
UniProt O15111	1.03 ± 0.04	1.04 ± 0.07	0.963 ± 0.052	0.964 ± 0.081	0.961 ± 0.06	0.927 ± 0.061	0.891 ± 0.013	0.887 ± 0.024
J3KQL8|Q9BQE5 (UniProt Q9BQE5)	0.987 ± 0.019	1.01 ± 0.041	0.984 ± 0.054	0.956 ± 0.058	0.917 ± 0.044	0.982 ± 0.05	0.957 ± 0.045	0.928 ± 0.051
J3KNV1|O60281|O60281-2 (UniProt O60281)	1.06 ± 0.041	1.05 ± 0.095	1.12 ± 0.066	1.09 ± 0.13	1.02 ± 0.051	1.04 ± 0.15	1.07 ± 0.057	1.05 ± 0.036
